The source of these data is PubChem BioAssay AID504467 (National Center for Advancing Translational Sciences (NCATS), 2011).

The structures appear in SMILES notation. In all, about 330,000 compounds went through this assay and about 7,700 (2.3%) were called active. A call without a number means that no potency is given here. Roughly 26% stayed inconclusive and do not appear here. Calls follow the shape of the dose curve; as a rule, active = well fitted inhibition curve with a large enough effect; inconclusive = small, poorly fitted or top-dose-only effect, or effect the other way; inactive = flat fitted curve, though single readings scatter. The full list was thinned out, with actives kept by preference.
Potency is read from the fitted curve at half-maximal effect.

The nature of this assay: qHTS screen for small molecules that inhibit ELG1-dependent DNA repair in human embryonic kidney (HEK293T) cells expressing luciferase-tagged ELG1. Also: nearly all actives have a fitted effect of over 55% in size. Conditions: HEK293T ELG1-luciferase reporter, luminescence, 16 h, DNA damage induced by 5-fluorouridine; series mostly up to 46.1 µM. From the text: NIH Molecular Libraries Probe Production Network [MLPCN] NIH Chemical Genomics Center [NCGC] MLPCN Grant: 1 R03 MH092164-01 Assay Provider: Kyungjae Myung, NHGRI, NIH Keywords: MLPCN, qHTS, NCGC, genotoxicity, cancer Assay Overview: Cancer cells divide rapidly compared to normal cells in the body. During cell division, cancer cells need to duplicate their genome by DNA replication. The failure of genome duplication leads to cancer cells' death. Therefore, inhibitors of DNA replication could specifically kill cancer cells. Based on this concept, many chemotherapeutic agents were developed and have been used to treat cancer patients. However, there are a limited number of agents available in the clinical setting, and some of those that do exist have low efficacy and severe side effects. Therefore, if we can find the compounds that effectively block DNA replication either by directly damaging DNA or by inhibiting other cellular mechanisms, the options for cancer treatment will be broadened. With this in mind, we developed a quantitative high-throughput ELG1-luciferase reporter gene assay. Small molecules that specifically block ELG1 function in response to DNA damage can be identified by monitoring the suppression of luciferase activity. Since ELG1 defines a pathway for repairing DNA damage, agents blocking ELG1 function can be used to sensitize cancer cells to chemotherapeutic agents whose mechanism of action involves the induction of DNA damage.
Assay Protocol Summary: For genotoxicity screening, 2,000 cells in 4 uL/well were dispensed into white, solid-bottom 1536-well plates using a solenoid-based dispenser. Following transfer of 1 uL 5-Fluorouridine and 23 nL compound or DMSO vehicle by a pin tool, the plates were incubated 16 hr at 37 °C and 5% CO2. 5 ul ONE-Glo (Promega) was then added to each plate and following a 30 min incubation at room temperature, luciferase activity was quantified on a ViewLux CCD-based plate reader.
For orientation: Quantitative high-throughput screening tests each substance at several concentrations.
In the case of `COc1ccc2cc(S(=O)(=O)Nc3ccccn3)ccc2c1`, the Potency result was “inactive”.
The value for `CCCc1cc(=O)[nH]c(SCC(=O)Nc2sc3c(c2C#N)CCCC3)n1` was “inactive”; that for `O=C(c1cn(-c2ccccc2)nc1-c1cccnc1)N1CCN(S(=O)(=O)c2ccccc2F)CC1` was 14.6 µM (active).
For the compound `CC1=NN(Cc2ccccc2)C(=O)/C1=C/c1ccc(N(C)C)cc1`, the Potency result was “inactive”.
Take `Cc1ccc(NC(=S)N(CCN2CCCCC2)Cc2ccco2)cc1C`: the Potency entry is “inactive”.
The value for `O=C(Nc1ccc(F)cc1)C1CCCN(S(=O)(=O)c2ccc(-n3cnnn3)cc2)C1` (stereo not drawn) was “inactive”; that for `O=c1c2[nH]c3ccc(Cl)cc3c2ncn1Cc1ccccn1` was “inactive”; that for `COc1cccc(N(CC(=O)NC2CCCC2)C(=O)Cn2nnc(-c3ccc(C)o3)n2)c1` was “inactive”.
In the case of `CN(CC(=O)Nc1ccc(OC(F)(F)F)cc1)C(=O)C1CCC1` it was “inactive”.
In the case of `COc1ccccc1NC(=O)C1=C(C)Nc2nc3ccccc3n2C1c1cccs1` (stereo not drawn) it was 9.2 µM (active); in that of `CCCCCN(C(=O)CCC(=O)OCCOc1ccc(OC)cc1)c1c(N)n(CCCC)c(=O)[nH]c1=O`, “inactive”; in that of `CCOc1ccc(NC(=O)c2cc(C)nc3ccccc23)cc1`, “inactive”.
On to `Cc1ccc(-c2nc(-c3cccnc3)sc2CC(=O)Nc2ccc(C)c(Cl)c2)cc1`, for which the Potency was 16.4 µM (active).
The value for `Cc1ccc(N(CC(=O)Nc2cccc(N(C)S(C)(=O)=O)c2)S(C)(=O)=O)cc1` was 6.51 µM (active); that for `CC(=O)c1ccc(S(=O)(=O)N2CCC3(CC2)OCCO3)cc1` was “inactive”.
On to `COc1cccc(NC(=O)CCc2nnc3ccc(N4CCC(C)CC4)nn23)c1`, for which the Potency entry was “inactive”.
As for `CCOc1ccc(C(C(=O)NC2CCCC2)N(C(=O)c2snc(C(N)=O)c2N)C2CCCC2)cc1` (stereo not drawn), the Potency result was “inactive”.
For the compound `CNS(=O)(=O)c1ccc(C(=O)NCC(=O)NCCc2ccc3c(c2)OCCO3)cc1`, the Potency result is “inactive”.
For the compound `CCN1C(=O)[C@@H]2[C@@H](c3ccc(-c4ccc(OC)cc4)c(OC)c3)N3CCC[C@@]3(C(=O)OC)[C@@H]2C1=O`, the Potency result was “inactive”.
In the case of `O=c1oc2ccc(C#CC3(O)CCCCC3)cc2cc1-n1cc(-c2ccsc2)nn1` it was “inactive”; in that of `CCc1ccc(NC(=O)Cn2nnc(C(=O)NCc3ccc(OC)cc3)c2N)cc1`, “inactive”.
The value for `Fc1ccc(/C=N/n2c(COc3ccccc3)n[nH]c2=S)cc1` was “inactive”; that for `CC1CCN(C(=O)c2cccc(S(=O)(=O)N3CCCc4ccccc43)c2)CC1` was “inactive”; that for `COc1cccc(N(CC(=O)Nc2cccc(F)c2)S(C)(=O)=O)c1` was “inactive”.
With `CCOc1cccc(NC(=O)C2CCCN(S(=O)(=O)c3ccc(OC)cc3)C2)c1` (stereo not drawn), the Potency is 23.1 µM (active).
The value for `Cc1ccc(S(=O)(=O)N(Cc2ccccc2)c2ccccn2)cc1[N+](=O)[O-]` was “inactive”.
The value for `CS(=O)(=O)N1CCN(C(=O)c2cc3ccccc3oc2=O)CC1` was “inactive”; that for `O=C(Nc1ccc(Br)cn1)C1CCN(S(=O)(=O)c2cccs2)CC1` was 5.8 µM (active); that for `CC(CCc1ccccc1)NC(=O)c1cnc(Cl)c(Cl)c1` (stereo not drawn) was “inactive”.
In the case of `CC1(C)CC(=O)C=C(c2cccc3c2Oc2ccccc2S3)C1` it was “inactive”; in that of `COc1ccc2ccccc2c1/C=N/NC(=O)c1cc(C)[nH]n1`, “inactive”; in that of `COc1cccc(N(CC(=O)NC2CCCCCC2)S(=O)(=O)c2ccccc2)c1`, “inactive”.
For the compound `CC(Sc1ccccc1F)C(=O)Nc1cccc(S(=O)(=O)N2CCOCC2)c1` (stereo not drawn), the Potency result was “inactive”.
The value for `CSc1ncc(C(=O)Nc2ccc(C)cc2C)c(C)n1` was “inactive”; that for `N#CC1=C(SCc2ccccc2)NC(=O)C(C#N)C12CCCC2` (stereo not drawn) was 14.6 µM (active); that for `O=C(COC(=O)c1c2c(nc3ccccc13)CCCC2)c1ccc(Br)s1` was “inactive”.
As to `CCN(CC)S(=O)(=O)c1cc(C(=O)Nc2cc(S(=O)(=O)N3CCOCC3)ccc2N2CCCC2)ccc1F`, the Potency entry was “inactive”.
In the case of `O=C(CN1C(=O)NC2(CCCCCC2)C1=O)Nc1ccc([N+](=O)[O-])cc1`, the Potency result was “inactive”.
In the case of `COc1ccc(OC)c(C(C)NC(=S)Nc2ccc(S(=O)(=O)Nc3ncccn3)cc2)c1` (stereo not drawn) it was “inactive”; in that of `CC(C)CN(C(=O)COC(=O)c1ccc2ccccc2c1)c1c(N)n(Cc2ccccc2)c(=O)[nH]c1=O`, “inactive”.
The value for `O=C(NCCc1ccc(F)cc1)c1ccc(S(=O)(=O)N2CCCCC2)cc1` was “inactive”.
The value for `COc1ccc(CCNC(=O)C2CCCN(Cc3nc(-c4cccc(Cl)c4)oc3C)C2)cc1OC` (stereo not drawn) was 10 µM (active); that for `COc1ccc(CNC(=O)C(c2ccc(O)cc2)N(Cc2ccco2)C(=O)c2snc(C(N)=O)c2N)cc1` (stereo not drawn) was 6.51 µM (active).
As for `COc1cc(S(=O)(=O)N2CCN=C2c2ccccc2)ccc1Cl`, the Potency result was “inactive”.
For `O=C(Nc1ccccc1N1CCOCC1)c1ccc(OCc2cscn2)cc1`, the Potency entry was “inactive”.
The value for `CC(=O)Nc1cccc(Nc2nc(-c3cccs3)nc3ccccc23)c1` was 16.4 µM (active).
The value for `COc1ccc(N(CC(=O)NCc2ccc(F)cc2)C(=O)CCC(=O)Nc2nccs2)cc1` was “inactive”; that for `Cc1ccc(OCC(=O)Nc2ccc(N3CCN(C(=O)c4ccco4)CC3)cc2)c(C)c1` was 10.3 µM (active).
